What all share (conditions): mRNA level, 48 h; actives raise or lower the signal
Read-out in experiment [1]: Fatty acid synthase (Homo sapiens) (UniProt P49327)
The experiment is described as follows: LTEA_HepaRG_FASN: Life Technologies and Expression Analysis (LTEA) Assay for Fatty Acid Synthase (FASN) using HepaRG (AID 2283448). In outline:
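Differentiated human HepaRG cells were exposed for 48 h in serum-free induction medium to eight half-log concentrations up to 100 uM in 0.5% DMSO, in duplicate. FASN mRNA was quantified by TaqMan qRT-PCR, normalized to ACTB/GAPDH/POLR2A, and fitted bidirectionally against DMSO.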

Read-out in experiment [2]: Cyclin D2 (CCND2), CCND2 (gene 894)
The experiment can be described thus: LTEA_HepaRG_CCND2: Life Technologies and Expression Analysis (LTEA) Assay for Cyclin D2 (CCND2) using HepaRG (AID 2283449).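 Also: CCND2 transcript measured by TaqMan qRT-PCR and normalised to three housekeeping genes.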 In outline:
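Chemicals in 0.5% DMSO, eight half-log concentrations from 100 uM top, were applied in duplicate for 48 h to human HepaRG cells in serum-free induction medium. CCND2 mRNA by TaqMan qRT-PCR, normalised to ACTB/GAPDH/POLR2A; bidirectional fit versus DMSO.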

Read-out in experiment [3]: Cyclin Dependent Kinase Inhibitor 1A (CDKN1A), CDKN1A (gene 1026)
The experiment is described as follows: LTEA_HepaRG_CDKN1A: Life Technologies and Expression Analysis (LTEA) Assay for Cyclin Dependent Kinase Inhibitor 1A (CDKN1A) using HepaRG (AID 2283450). The method, boiled down: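 Gain or loss of CDKN1A transcript is scored by bidirectional fitting against 0.5% DMSO vehicle. Human HepaRG cultures receive chemicals for 48 h across an 8-point series peaking at 100 uM; expression comes from qRT-PCR.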

Read-out in experiment [4]: Cyclin D1 (CCND1), CCND1 (gene 595)
The experiment can be described thus: LTEA_HepaRG_CCND1: Life Technologies and Expression Analysis (LTEA) Assay for Cyclin D1 (CCND1) using HepaRG (AID 2283451). The method, boiled down: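 Expression change is measured by qRT-PCR in HepaRG cells after 48 h treatment across eight concentrations topping at 100 uM, with duplicate wells and DMSO (0.5%) serving as baseline for bidirectional fitting.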

Read-out in experiment [5]: catalase (CAT), CAT (gene 847)
The experiment is described as follows: LTEA_HepaRG_CAT: Life Technologies and Expression Analysis (LTEA) Assay for catalase (CAT) using HepaRG (AID 2283452). In outline:
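HepaRG cells in serum-free induction medium, 0.5% DMSO vehicle, exposed 48 h in duplicate over 8 half-log concentrations from 100 uM. CAT mRNA measured by qRT-PCR, normalized to ACTB, GAPDH, POLR2A; bidirectional fit versus DMSO.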

Read-out in experiment [6]: flavin-containing dimethylaniline monooxygenases 3 (FMO3), FMO3 (gene 2328)
The experiment is described as follows: LTEA_HepaRG_FMO3: Life Technologies and Expression Analysis (LTEA) Assay for flavin-containing dimethylaniline monooxygenases 3 (FMO3) using HepaRG (AID 2283453). The method, boiled down:
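HepaRG, 48 h exposure, 8-pt half-log series from 100 uM, 0.5% DMSO vehicle, duplicates; FMO3 transcript by Fluidigm TaqMan qRT-PCR, housekeeping-normalized; gain/loss fit vs DMSO.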

Read-out in experiment [7]: Cytochrome P450 (CYP1A1), CYP1A1 (gene 1543)
The experiment is described as follows: LTEA_HepaRG_CYP1A1: Life Technologies and Expression Analysis (LTEA) Assay for Cytochrome P450 (CYP1A1) using HepaRG (AID 2283454). The method, boiled down:
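Using HepaRG cultures with 0.5% DMSO as vehicle, eight-concentration exposures (max 100 uM) lasted 48 h. Transcript levels were measured by TaqMan qRT-PCR and normalized to ACTB, GAPDH and POLR2A.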

Read-out in experiment [8]: CFLAR gene, CFLAR (gene 8837)
The experiment can be described thus: LTEA_HepaRG_CFLAR: Life Technologies and Expression Analysis (LTEA) Assay for CFLAR gene using HepaRG (AID 2283455). The method, boiled down:
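Differentiated HepaRG cells in serum-free induction medium were exposed 48 h in duplicate to eight half-log concentrations up to 100 uM in 0.5% DMSO; mRNA measured by TaqMan qRT-PCR, normalized to ACTB, GAPDH, POLR2A; bidirectional fitting versus DMSO.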

Read-out in experiment [9]: Forkhead box O1 (FOXO1), FOXO1 (gene 2308)
The experiment is described as follows: LTEA_HepaRG_FOXO1: Life Technologies and Expression Analysis (LTEA) Assay for Forkhead box O1 (FOXO1) using HepaRG (AID 2283456). The method, boiled down: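 Differentiated HepaRG cells, in serum-free induction medium with 0.5% DMSO, exposed 48 h in duplicate to 8-point half-log series from 100 uM. FOXO1 mRNA measured by TaqMan qRT-PCR, normalized to ACTB, GAPDH, POLR2A; bidirectional fit versus DMSO.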

Read-out in experiment [10]: growth arrest and DNA damage 45 (GADD45A), GADD45A (gene 1647)
The experiment can be described thus: LTEA_HepaRG_GADD45A: Life Technologies and Expression Analysis (LTEA) Assay for growth arrest and DNA damage 45 (GADD45A) using HepaRG (AID 2283458). In outline:
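Differentiated HepaRG cells were exposed in duplicate for 48 h in serum-free induction medium to 8-point half-log concentrations up to 100 uM in 0.5% DMSO. GADD45A mRNA was measured by TaqMan qRT-PCR, normalized to ACTB, GAPDH and POLR2A, with bidirectional fitting versus DMSO.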

Read-out in experiment [11]: Forkhead box O3 (FOXO3), FOXO3 (gene 2309)
The experiment is described as follows: LTEA_HepaRG_FOXO3: Life Technologies and Expression Analysis (LTEA) Assay for Forkhead box O3 (FOXO3) using HepaRG (AID 2283459). In outline:
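Differentiated human HepaRG cells, 48 h post-plating, exposed in duplicate for 48 h in serum-free induction medium; 8-point half-log series from 100 uM in 0.5% DMSO. FOXO3 mRNA by TaqMan qRT-PCR, normalized to ACTB/GAPDH/POLR2A; bidirectional fit versus DMSO.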

Read-out in experiment [12]: ABC Transporter (ABCB1), ABCB1 (gene 5243)
The experiment can be described thus: LTEA_HepaRG_ABCB1: Life Technologies and Expression Analysis (LTEA) Assay for ABC Transporter (ABCB1) using HepaRG (AID 2283460). In outline: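 HepaRG cells exposed in duplicate for 48 h in serum-free induction medium to eight half-log concentrations up to 100 uM in 0.5% DMSO. ABCB1 mRNA quantified by qRT-PCR, normalised to ACTB, GAPDH and POLR2A; fitted bidirectionally versus DMSO.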

Read-out in experiment [13]: growth arrest and DNA damage 45 (GADD45B), GADD45B (gene 4616)
The experiment can be described thus: LTEA_HepaRG_GADD45B: Life Technologies and Expression Analysis (LTEA) Assay for growth arrest and DNA damage 45 (GADD45B) using HepaRG (AID 2283461). In outline: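 Human HepaRG monolayers receive chemicals for 48 h at eight half-log concentrations, highest 100 uM, in 0.5% DMSO. Expression is measured by TaqMan qRT-PCR and normalized to ACTB, GAPDH and POLR2A.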

Read-out in experiment [14]: ABC Transporter (ABCC3), ABCC3 (gene 8714)
The experiment can be described thus: LTEA_HepaRG_ABCC3: Life Technologies and Expression Analysis (LTEA) Assay for ABC Transporter (ABCC3) using HepaRG (AID 2283462). In outline:
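Transcriptional change of ABCC3 in HepaRG after 48 h treatment, determined by qRT-PCR normalized to endogenous controls. Concentrations spanned eight half-log steps to 100 uM in 0.5% DMSO.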

Read-out in experiment [15]: ABC Transporter (ABCB11), ABCB11 (gene 8647)
The experiment can be described thus: LTEA_HepaRG_ABCB11: Life Technologies and Expression Analysis (LTEA) Assay for ABC Transporter (ABCB11) using HepaRG (AID 2283463). The method, boiled down:
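Differentiated human HepaRG cells in serum-free induction medium, dosed in duplicate for 48 h. Eight-point half-log series from 100 uM in 0.5% DMSO; ABCB11 mRNA by qRT-PCR, normalized to ACTB, GAPDH, POLR2A, fitted bidirectionally versus DMSO.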

Read-out in experiment [16]: ABC Transporter (ABCC2), ABCC2 (gene 1244)
The experiment is described as follows: LTEA_HepaRG_ABCC2: Life Technologies and Expression Analysis (LTEA) Assay for ABC Transporter (ABCC2) using HepaRG (AID 2283464). In outline:
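After plating and 48 h culture, HepaRG medium is replaced with serum-free induction medium and chemicals are added (8 concentrations, max 100 uM, 0.5% DMSO) for 48 h. Total RNA then undergoes qRT-PCR for ABCC2 with housekeeping normalization.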

Read-out in experiment [17]: Broad substrate specificity ATP-binding cassette transporter ABCG2 (Homo sapiens) (UniProt Q9UNQ0)
The experiment is described as follows: LTEA_HepaRG_ABCG2: Life Technologies and Expression Analysis (LTEA) Assay for ABC Transporter (ABCG2) using HepaRG (AID 2283465). In outline:
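Differentiated HepaRG cells were exposed for 48 h in serum-free induction medium to 8 half-log concentrations, top 100 uM, in 0.5% DMSO. ABCG2 mRNA was measured by qRT-PCR, normalized to ACTB, GAPDH and POLR2A, with bidirectional fitting versus DMSO.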

Read-out in experiment [18]: ATP-citrate lyase (ACLY), ACLY (gene 47)
The experiment is described as follows: LTEA_HepaRG_ACLY: Life Technologies and Expression Analysis (LTEA) Assay for ATP-citrate lyase (ACLY) using HepaRG (AID 2283466). The method, boiled down: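 Differentiated HepaRG cells exposed 48 h in serum-free induction medium to eight half-log concentrations up to 100 uM in 0.5% DMSO, duplicates. Transcript measured by Fluidigm TaqMan qRT-PCR, normalized to ACTB, GAPDH, POLR2A; bidirectional fit versus DMSO.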

Read-out in experiment [19]: Peroxisomal acyl-coenzyme A oxidase 1 (ACOX1) gene, ACOX1 (gene 51)
The experiment is described as follows: LTEA_HepaRG_ACOX1: Life Technologies and Expression Analysis (LTEA) Assay for Peroxisomal acyl-coenzyme A oxidase 1 (ACOX1) gene using HepaRG (AID 2283467). The method, boiled down:
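HepaRG cells, plated 48 h then switched to serum-free induction medium, were exposed in duplicate for 48 h to 8-point half-log concentrations up to 100 uM in 0.5% DMSO. ACOX1 mRNA was measured by qRT-PCR, normalized to ACTB/GAPDH/POLR2A, and fitted bidirectionally versus DMSO.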

Activity calls are given as the source filed them. The calls were made as follows: active = hit-call score of the fitted dose curve at least 0.9, where 1 is the maximum; inactive = score below 0.9.

Fatty acid synthase (Homo sapiens), sequence (P49327 whole entry, looked up): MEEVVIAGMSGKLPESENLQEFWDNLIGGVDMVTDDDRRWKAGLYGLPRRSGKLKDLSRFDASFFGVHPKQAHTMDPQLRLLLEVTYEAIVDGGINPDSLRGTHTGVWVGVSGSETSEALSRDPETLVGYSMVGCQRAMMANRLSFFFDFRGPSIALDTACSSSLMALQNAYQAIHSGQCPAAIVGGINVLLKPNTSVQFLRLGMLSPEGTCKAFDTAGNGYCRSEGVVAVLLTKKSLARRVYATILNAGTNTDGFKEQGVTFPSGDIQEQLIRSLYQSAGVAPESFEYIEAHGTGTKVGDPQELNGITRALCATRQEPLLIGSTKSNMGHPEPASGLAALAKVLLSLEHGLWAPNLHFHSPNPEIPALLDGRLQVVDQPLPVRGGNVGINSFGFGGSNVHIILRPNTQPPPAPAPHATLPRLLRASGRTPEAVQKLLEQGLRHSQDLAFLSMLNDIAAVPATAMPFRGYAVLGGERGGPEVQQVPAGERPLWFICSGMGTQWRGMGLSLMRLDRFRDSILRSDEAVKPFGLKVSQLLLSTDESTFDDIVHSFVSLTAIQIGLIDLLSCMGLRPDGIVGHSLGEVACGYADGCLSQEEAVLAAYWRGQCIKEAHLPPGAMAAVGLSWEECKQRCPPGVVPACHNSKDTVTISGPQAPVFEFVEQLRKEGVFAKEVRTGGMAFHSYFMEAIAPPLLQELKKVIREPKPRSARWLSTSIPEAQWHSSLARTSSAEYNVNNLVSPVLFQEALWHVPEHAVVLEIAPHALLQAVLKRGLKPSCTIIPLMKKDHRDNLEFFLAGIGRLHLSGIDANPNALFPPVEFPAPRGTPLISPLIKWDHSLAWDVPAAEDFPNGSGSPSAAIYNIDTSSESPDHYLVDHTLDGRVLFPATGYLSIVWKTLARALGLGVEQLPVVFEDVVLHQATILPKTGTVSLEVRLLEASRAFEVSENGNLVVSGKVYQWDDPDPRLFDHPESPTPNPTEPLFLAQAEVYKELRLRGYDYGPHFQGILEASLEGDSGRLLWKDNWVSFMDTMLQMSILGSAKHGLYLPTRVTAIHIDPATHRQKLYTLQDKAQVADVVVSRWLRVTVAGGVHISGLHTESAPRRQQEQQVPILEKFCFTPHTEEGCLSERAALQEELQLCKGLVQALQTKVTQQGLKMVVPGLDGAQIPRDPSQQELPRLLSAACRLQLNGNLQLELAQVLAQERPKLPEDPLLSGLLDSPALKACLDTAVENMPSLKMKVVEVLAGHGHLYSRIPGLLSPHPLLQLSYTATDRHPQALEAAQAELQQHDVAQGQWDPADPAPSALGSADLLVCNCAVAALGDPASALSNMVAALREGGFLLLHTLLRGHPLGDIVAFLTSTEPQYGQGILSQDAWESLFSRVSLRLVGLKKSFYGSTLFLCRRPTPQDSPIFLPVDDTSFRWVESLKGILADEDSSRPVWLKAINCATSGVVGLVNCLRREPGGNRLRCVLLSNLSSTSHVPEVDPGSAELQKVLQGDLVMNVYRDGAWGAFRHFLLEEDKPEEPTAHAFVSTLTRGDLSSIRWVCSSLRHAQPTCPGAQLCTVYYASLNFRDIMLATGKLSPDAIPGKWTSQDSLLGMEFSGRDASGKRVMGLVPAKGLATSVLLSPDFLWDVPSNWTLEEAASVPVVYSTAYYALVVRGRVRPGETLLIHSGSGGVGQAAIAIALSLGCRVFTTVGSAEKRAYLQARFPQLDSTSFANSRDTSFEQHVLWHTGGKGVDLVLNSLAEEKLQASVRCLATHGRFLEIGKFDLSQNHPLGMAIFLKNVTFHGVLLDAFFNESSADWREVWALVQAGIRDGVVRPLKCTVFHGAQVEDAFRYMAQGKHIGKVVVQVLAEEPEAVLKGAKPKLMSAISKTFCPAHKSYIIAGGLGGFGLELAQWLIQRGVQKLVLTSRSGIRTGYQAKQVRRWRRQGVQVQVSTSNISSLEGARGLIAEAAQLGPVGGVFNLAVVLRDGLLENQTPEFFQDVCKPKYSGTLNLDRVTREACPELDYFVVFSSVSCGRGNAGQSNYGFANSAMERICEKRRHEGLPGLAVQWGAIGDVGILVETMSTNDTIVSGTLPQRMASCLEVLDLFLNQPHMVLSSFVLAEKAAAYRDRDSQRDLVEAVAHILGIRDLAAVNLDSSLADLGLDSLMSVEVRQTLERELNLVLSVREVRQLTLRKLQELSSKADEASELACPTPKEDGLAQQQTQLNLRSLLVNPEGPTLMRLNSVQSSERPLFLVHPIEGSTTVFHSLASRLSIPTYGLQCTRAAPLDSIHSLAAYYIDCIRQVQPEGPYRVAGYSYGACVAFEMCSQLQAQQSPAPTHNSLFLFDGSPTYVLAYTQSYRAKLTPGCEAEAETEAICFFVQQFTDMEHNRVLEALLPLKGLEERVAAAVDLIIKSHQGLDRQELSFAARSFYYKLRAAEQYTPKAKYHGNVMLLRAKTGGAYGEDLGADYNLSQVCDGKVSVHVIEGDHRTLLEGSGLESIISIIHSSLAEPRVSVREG
Broad substrate specificity ATP-binding cassette transporter ABCG2 (Homo sapiens), sequence (Q9UNQ0 whole entry, looked up): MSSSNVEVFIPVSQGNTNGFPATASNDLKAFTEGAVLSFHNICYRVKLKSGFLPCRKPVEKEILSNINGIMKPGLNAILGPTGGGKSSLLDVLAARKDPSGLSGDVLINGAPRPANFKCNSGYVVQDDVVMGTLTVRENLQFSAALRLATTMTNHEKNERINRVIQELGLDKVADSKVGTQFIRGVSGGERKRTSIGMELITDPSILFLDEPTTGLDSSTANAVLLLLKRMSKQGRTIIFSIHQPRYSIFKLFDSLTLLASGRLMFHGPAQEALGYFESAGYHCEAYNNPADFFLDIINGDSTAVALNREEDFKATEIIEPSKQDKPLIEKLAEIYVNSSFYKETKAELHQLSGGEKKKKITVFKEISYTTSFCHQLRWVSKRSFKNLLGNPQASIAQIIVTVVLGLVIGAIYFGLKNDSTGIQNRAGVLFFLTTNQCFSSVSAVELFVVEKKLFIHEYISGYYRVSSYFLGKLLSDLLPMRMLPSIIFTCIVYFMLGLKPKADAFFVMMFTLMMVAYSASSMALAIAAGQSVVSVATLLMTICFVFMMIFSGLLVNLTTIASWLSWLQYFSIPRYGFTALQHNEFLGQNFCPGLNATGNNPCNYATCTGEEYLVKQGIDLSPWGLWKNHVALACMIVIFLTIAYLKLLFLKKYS

The term AC50 denotes the concentration giving half of the maximal activity seen. Regarding `Nc1ccc(-c2ccc(N)cc2)cc1`, the outcome in experiment [1], in experiment [2], in [3], in experiment [4], in [5] and in experiment [6] was inactive. For the same molecule, the call in experiment [8], in experiment [9], in experiment [10], in [11], in experiment [13] and in experiment [14] was inactive. Moreover, the molecule was classed as inactive in [16], in [17], in experiment [18] and in [19]. The AC50 in experiment [7] was 50 µM (active); in experiment [12] it was 0.0737 µM (active); in [15] it was 3.77 µM (active).

On to `CCCCCCCCOC(=O)c1ccccc1C(=O)OCCCCCCCC`, for which the result in experiment [1], in experiment [2], in [3], in experiment [4], in experiment [5] and in experiment [6] was inactive. For the same molecule, the call in experiment [7], in experiment [8], in [9], in experiment [10], in experiment [11] and in experiment [12] was inactive. The call in experiment [13], in experiment [14], in experiment [15], in experiment [16], in experiment [17] and in [18] was inactive. Moreover, the molecule was called inactive in experiment [19].

Turning to `CC(C)(c1ccccc1)c1ccc(O)cc1`, the molecule was classed as inactive in [1], in experiment [3], in experiment [4], in experiment [5], in [6] and in experiment [7]. Besides, the molecule was classed as inactive in experiment [10], in experiment [11], in [12], in [13], in experiment [14] and in experiment [16]. In addition, the outcome in [17], in experiment [18] and in experiment [19] was inactive. The AC50 in [15] is 76.1 µM (active).
